Compound activity: PubChem BioAssay, several laboratories
p47phox inh: p47phox/p22phox peptide binding inhibitors, primary screen, biochemical, uHTS, NADPH oxidase regulatory subunit. Neutrophil cytosol factor 1 (Homo sapiens), P14598. fluorescence polarization, 2 h. inhibition, % at 24.7 µM. actives 0.53% (n = 220,000). AID 1274, 2008
Target sequence (P14598 whole entry, looked up): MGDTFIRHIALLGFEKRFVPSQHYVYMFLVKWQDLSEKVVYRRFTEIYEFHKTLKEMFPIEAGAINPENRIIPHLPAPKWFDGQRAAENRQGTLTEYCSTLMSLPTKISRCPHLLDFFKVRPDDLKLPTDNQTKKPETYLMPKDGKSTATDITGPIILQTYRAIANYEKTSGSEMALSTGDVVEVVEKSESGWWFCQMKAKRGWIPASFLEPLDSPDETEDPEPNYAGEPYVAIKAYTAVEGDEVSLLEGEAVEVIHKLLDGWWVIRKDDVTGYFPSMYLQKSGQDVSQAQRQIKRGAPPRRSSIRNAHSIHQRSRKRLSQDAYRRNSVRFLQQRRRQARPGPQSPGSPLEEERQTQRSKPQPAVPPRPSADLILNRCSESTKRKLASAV
14-3-3 Bad inh: inhibitors of 14-3-3 zeta/Bad binding, primary screen, biochemical, TR-FRET, bovine 14-3-3 zeta; TR-FRET 14-3-3zeta/Dy647-pBad peptide displacement, 1 h; inhibition, % at 21.7 µM; actives 0.71% (n = 220,000);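 active = inhibition above about 70%, limit read from the data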
Target sequence (P63103 whole entry, looked up): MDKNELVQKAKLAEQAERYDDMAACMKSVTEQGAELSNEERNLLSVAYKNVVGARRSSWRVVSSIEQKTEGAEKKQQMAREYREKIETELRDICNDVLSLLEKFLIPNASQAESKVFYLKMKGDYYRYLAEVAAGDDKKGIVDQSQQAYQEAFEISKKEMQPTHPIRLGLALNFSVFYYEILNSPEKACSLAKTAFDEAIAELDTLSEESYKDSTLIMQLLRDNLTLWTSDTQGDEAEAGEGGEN
eIF4E-4G inh: eIF4E–eIF4G protein interaction inhibitors, primary screen, biochemical, uHTS, TR-FRET, eIF4GI fragment; Eukaryotic translation initiation factor 4E (Mus musculus) + Eukaryotic translation …; TR-FRET eIF4E-eIF4GI(517-606) binding, 2 h; actives 0.37% (n = 220,000); inhibition, % at 21.7 µM; AID 782, 2007
Mcl-1 Bim block: inhibitors of Bim peptide binding to Mcl-1, primary screen, biochemical, bead-based flow cytometry, multiplex. Induced myeloid leukemia cell differentiation protein Mcl-1 (Homo sapiens), Q07820. AID 1009, 2008. actives 0.1% (n = 190,000). Bim peptide-Mcl-1 binding. inhibition, % at 10 µM; in the data active = inhibition above about 40%
Mcl1-Bid inh: Mcl-1/Bid binding inhibitors, primary screen, biochemical, TR-FRET, 1536-well; inhibition, % at 21.7 µM; Induced myeloid leukemia cell differentiation protein Mcl-1 (Homo sapiens), Q07820; actives 0.97% (n = 220,000); TR-FRET Mcl-1/Bid-Dy647 peptide binding;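 active = compounds that cut the binding signal by more than half at the single screening dose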;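 also: His-tagged Mcl-1 with europium anti-His antibody binding Bid BH3 peptide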
Mcl1 Noxa PPI: Mcl-1/Noxa binding inhibitors, primary screen, biochemical, TR-FRET, 1536-well | AID 1022, 2008 | Induced myeloid leukemia cell differentiation protein Mcl-1 (Homo sapiens), Q07820 | TR-FRET Mcl-1/Noxa peptide binding, 2 h | inhibition, % at 21.7 µM | actives 1.5% (n = 220,000);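 active = compounds that cut the protein-peptide binding signal by more than 50% relative to plate controls in a single-dose test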;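 also: His-tagged Mcl-1 with rhodamine Noxa BH3 peptide and terbium anti-His antibody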
Of the large screens only hits and unclear results are named; the others gave an inactive call; [ ] = dose if it differs, or a comment. Hits are enriched below; roughly 3.4% of the tested compounds scored in any of these assays.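 The calls were made as follows, unless noted: active = inhibition above about 30% (limit read from the data); inactive = the rest.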

CCn1nc(C)c(CNC(=O)Nc2ccc3c(c2)OCO3)c1C	none
COc1cc(/C=C2\CC/C(=C\c3cc(OC)c(OC)c(OC)c3)C2=O)cc(OC)c1OC	none
Nc1ccc(N2CCCCC2)c(Cl)c1	none
O=c1c2cnn(-c3ccccc3)c2nc(-c2cccs2)n1-c1ccc(Cl)cc1	none
CCOC(=O)Cn1c(C)[n+](CC(=O)c2ccccc2)c2ccccc21	none (no result: Mcl-1 Bim block)
COc1ccc(N2CCN(C(=O)Cn3nnc(-c4ccc(N(C)C)cc4)n3)CC2)cc1	14-3-3 Bad inh 76.7, Mcl1-Bid inh 60.5, Mcl1 Noxa PPI 52.3
NS(=O)(=O)c1ccc(NC(=O)c2ccc(-c3ccccc3)cc2)cc1	none
CC(=O)N(C)c1ccc(NC(=O)Nc2ccc(C)c(C)c2)cc1	none
O=C(Nc1ccccc1C(=O)NC(Cc1ccc(O)cc1)C(=O)O)c1ccccc1 (stereo not given)	none
CCCn1cnc2c(=S)nc(N)[nH]c21	none (no result: Mcl-1 Bim block)
Cc1ccc2nc(-c3ccc(NC(=O)CNC4CC4)cc3)sc2c1	14-3-3 Bad inh 80
CNc1nnc(Sc2ncccc2[N+](=O)[O-])s1	none (no result: Mcl-1 Bim block)
Cc1ccc(S(=O)(=O)N2CCN(C(=O)c3cccs3)CC2)c(C)c1	none
CCOC(=O)c1c(-c2ccc(C)cc2)csc1NC(=O)/C(C#N)=C/c1ccc(O)c(OC)c1	Mcl1 Noxa PPI 90
Cc1ccc(NC(=O)CN2C(=O)N/C(=C/c3cc(C)n(-c4ccc(C(=O)O)cc4)c3C)C2=O)cc1	Mcl1 Noxa PPI 76
CCN(CC)c1ccc([N+](=O)[O-])cc1C(=O)N1CCOCC1	none
CN(C)C=Nc1ccccc1C1C=NNC1=O (stereo not given)	none (no result: Mcl-1 Bim block)
Cc1nc2ccccc2nc(=O)c1NNc1ccccc1	p47phox inh 74.3
CCOC(=O)c1c(N)sc(N)c1C(=O)OCC	Mcl1 Noxa PPI 69.1
CSc1nsc(/C=C/Nc2ccc(F)cc2)c1C#N	none
COc1ccc(CN2CCN(C(=O)c3ccco3)CC2)cc1OCc1ccccc1	14-3-3 Bad inh 84
O=S(=O)(c1ccccc1)N1CCCC1c1cccs1 (stereo not given)	eIF4E-4G inh 97 (no result: Mcl-1 Bim block)
CN(Cc1ccccc1)C(=O)C1CCN(Cc2ccc(F)cc2)CC1	Mcl1-Bid inh 55
COc1cc(C)ccc1OCCOCCOc1cccc2ccc(C)nc12	none
C=CCn1c(SCC(=O)Nc2sccc2C(N)=O)nc2ccccc2c1=O	none
CN1CCN(c2ccc(C(=O)c3cn(-c4ccc(F)c(Cl)c4)nn3)cc2)CC1	14-3-3 Bad inh 76
Cc1cc2nc(CO)[nH]c2cc1C	none (no result: Mcl-1 Bim block)
Cc1cc(C(=O)NC2Cc3ccccc3C2)c(C)o1	none (no result: Mcl-1 Bim block)
CCOC(=O)c1cccc(C(=O)Nc2nc3ccc(OC)cc3s2)n1	none
Cc1noc(C)c1-c1nc(CS(=O)(=O)c2ccc(F)cc2)no1	none (no result: Mcl-1 Bim block)
Cc1ccccc1NC(=O)c1sc(Cl)nc1-c1ccccc1	p47phox inh 68
CC(=O)c1sc2nc(CSc3nncn3C)[nH]c(=O)c2c1C	Mcl1-Bid inh 54
COn1c(C)c(C)c2c3nonc3ccc21	14-3-3 Bad inh 95 (no result: Mcl-1 Bim block)
COc1cc(-c2ccc(Nc3ccccc3C(=O)O)c(OC)c2)ccc1Nc1ccccc1C(=O)O	14-3-3 Bad inh 97.0, eIF4E-4G inh 77.8, Mcl1-Bid inh 97.5, Mcl1 Noxa PPI 105.3 (no result: Mcl-1 Bim block)
Cc1ccnc2nc(C(=O)Nc3ccc4c(c3)OCO4)nn12	none
CCOC(=O)c1c(C)n(OCc2ccccc2)c2ccc3nonc3c12	none
CCOc1ccccc1N1CCN(Cc2ccco2)CC1	none
CSc1ccc(C2C(C#N)=C(N)N(c3ccccc3)C3=C2C(=O)CCC3)cc1 (stereo not given)	none
CN1CCN(CCCNC(=O)Cn2ncc3c4ccccc4n(C)c3c2=O)CC1	none
CCNc1ccc(Br)cc(C(=O)/C=C/c2ccc(Cl)cc2)c1=O	Mcl1 Noxa PPI 81.8
O=C(/C=C/c1ccco1)NCC1OCCc2ccccc21 (stereo not given)	Mcl1 Noxa PPI 62.0 (no result: Mcl-1 Bim block)
O=C(NC1CC1)C1=C[C@@H](c2ccc(Br)cc2)C[C@@H](OCc2ccc(CO)cc2)O1	none (no result: Mcl-1 Bim block)
CCN(CC)C(=O)C1CCCN(Cc2ccc(N(C)C)cc2)C1 (stereo not given)	none
N#Cc1c(-c2ccco2)c2c([nH]c1=S)CCCC2	Mcl1 Noxa PPI 59.3
Cc1cccc2cc(C(c3nnnn3C(C)(C)C)N3CCN(C(=O)c4ccco4)CC3)c(=O)[nH]c12 (stereo not given)	14-3-3 Bad inh 79
O=S(=O)(c1ccc(-c2nnc(SCc3ccccc3)o2)cc1)N1CCCC1	p47phox inh 42
CCOC(=O)N1CCN(c2cc(NCCC(=O)O)c3c4c(onc24)-c2ccccc2C3=O)CC1	Mcl1 Noxa PPI 73
CC1CCN(C(=S)c2ccccc2O)CC1	eIF4E-4G inh 30.7[fluorescence artefact?]
CNC(=S)N(CCc1ccc(S(N)(=O)=O)cc1)C1CC(=O)N(c2ccccc2F)C1=O (stereo not given)	14-3-3 Bad inh 79, Mcl1-Bid inh 61
Cc1c(O)ccc2c(O)c(NC(=O)c3ccc4c(c3)CCC(C)(C)O4)c(=O)oc12	none (no result: Mcl-1 Bim block)
Cn1cc(/C=C(\C#N)C(=O)Nc2cccc([N+](=O)[O-])c2)c2ccccc21	p47phox inh 36.9, Mcl1-Bid inh 51.9
COc1ccccc1-c1nc(COc2ccc(Cl)cc2Cl)no1	none (no result: Mcl-1 Bim block)
CCOC(=O)C1(Cc2cccc(OC)c2)CCN(Cc2cc(OC)ccc2OC)CC1	14-3-3 Bad inh 80.2
CC(COc1ccccc1)N(CCCl)Cc1ccccc1 (stereo not given)	Mcl1-Bid inh 55
C/C(=N\NC(=O)OC(C)(C)C)c1ccccc1Br	none
Oc1ccc(C(c2nnnn2C2CCCC2)N2CCc3ccccc3C2)cc1 (stereo not given)	14-3-3 Bad inh 76
Cc1cccc(/C=N/NC(=O)Cn2nnnc2N)n1	none (no result: Mcl-1 Bim block)
CC(C)(C)C1=CC(=Nc2ccccc2N)C=C(C(C)(C)C)C1=O	none
CC1(C)OC(=O)N(Cc2ccco2)C1(C)O (stereo not given)	Mcl1-Bid inh 51
CC[n+]1c(C)cc2c(sc3ccccc32)c1C	p47phox inh 33.5
CCOc1ccccc1N1CCN(C/C=C/c2ccc(N(C)C)cc2)CC1	14-3-3 Bad inh 78[fluorescence artefact?]
COc1ccc2oc(-c3ccc(C)c(NC(=O)CSc4ccc(Cl)cc4)c3)nc2c1	Mcl1-Bid inh 53.7
